Laboratory results: ChEMBL document CHEMBL4513216, “Probing the Open Global Health Chemical Diversity Library for Multistage-Active Starting Points for Next-Generation Antimalarials” (ACS Infect Dis, 2020)
The campaign covered roughly 69,000 compounds. About 8,600 (12%) showed an effect of 50% or more. Many of the other results were omitted from the sample, so strong results are more common in it than they were.

Each compound was assayed on Plasmodium berghei (assay: Screen against P. berghei liver stage (PbLuc), transformed with Luciferase, at 10uM). Details: tested at 10 uM.
Type: functional, HepG2

Row | Structure (SMILES) | INHIBITION
1 | Cc1noc([C@@H]2C[C@H]3OCC[C@H]3N(Cc3cc(C)c(C)o3)C2)n1 | 57.9%
2 | CC(=O)N1CCC2(CC1)c1ncc(-c3ccccc3)n1CCN2C | 43%
3 | CCn1ccc(C(=O)Nc2ccc3c(c2)C(C)(C)C(=O)N3C)n1 | 40%
4 | COc1ccc(C(=O)COc2coc(CN3CCSCC3)cc2=O)cc1 | 15.1%
5 | CC(C)Cc1cc(C(=O)NCCc2nnc(N)s2)n(C)n1 | -24.7%
6 | N#Cc1cccc(C(=O)N2CCN(c3ncccn3)CC2)c1 | 62.1%
7 | c1cc(CNCc2ccnc(N3CCCC3)c2)c2c(c1)OCCCO2 | 98.3%
8 | CN(C)C(=O)c1ccc(CNc2c(Cl)cccc2C#N)cc1 | 45.2%
9 | CCn1nc(C)c(S(=O)(=O)Nc2ccccc2C(=O)OC)c1C | 29.7%
10 | CN(C)C(=O)NC1COC2(CCN(Cc3ccccc3)CC2)C1 (centres undefined) | 37.5%
11 | Cc1c(C(C)NC(=O)Nc2ccc(F)cc2F)cnn1C (centres undefined) | 44.3%
12 | O=C(NCCSCc1ccco1)c1ccc(N2CCOCC2)cc1 | 17.7%
13 | CNC(=O)c1cn[nH]c1C1(C)CCCN(CC2(O)CCCCC2)C1 (centres undefined) | 29.2%
14 | CCC1CCC(NCCN2CCOCC2)CC1 (centres undefined) | 49.4%
15 | CCC(=O)N1CCCC(Cn2cc(-c3ccc(F)cc3)nn2)C1 (centres undefined) | -14.2%
16 | N#Cc1c[nH]nc1NCc1ccc2c(c1)OCO2 | -5.51%
17 | O=C1CN(C(=O)c2cccc(C(F)(F)F)c2)CC(O)CN1CC1CC1 (centres undefined) | 25.3%
18 | Clc1ccc(C(CNCc2cccnc2)n2cccn2)cc1 (centres undefined) | -4.56%
19 | CC(C)C1CN(C(=O)c2ccn(C)c(=O)c2)c2ccccc2N1 (centres undefined) | -36.7%
20 | COc1ccc(-n2nnc(C(=O)NC(C)C)c2C2CC2)cc1 | 40.1%

Row | Structure (SMILES) | INHIBITION
21 | CC(C)N1CCCC(CNC(=O)CN(C)S(=O)(=O)c2ccccc2)C1 (centres undefined) | -3.21%
22 | O=C(c1ccco1)N1CCOCC2(C1)CN(c1ccccn1)C(=O)CO2 (centres undefined) | 22.4%
23 | COc1ccc(C(=O)N2CCCC3(CCCC(=O)N3C)C2)cc1 (centres undefined) | 24.8%
24 | Cc1cnn(CC2CN(Cc3csc(C(C)C)n3)CCO2)c1 (centres undefined) | 9.64%
25 | NC1CCN(c2nccn3c(=O)[nH]nc23)CC1 | 48.2%
26 | O=c1c(S(=O)(=O)N2CCCC2)cccn1Cc1ccccc1Cl | 29.6%
27 | Cc1cccc(CN2C[C@H]3CC[C@@H](C2)N(Cc2c(C)noc2C)C3=O)n1 | -84%
28 | O=C(Cc1ccc(F)c(Br)c1)N1CCN(CCO)CC1 | 66.7%
29 | CC(=O)N(Cc1noc(C2CC2)n1)C1CCN(Cc2cccnc2)C1 (centres undefined) | 25.7%
30 | O=C(NC1CCN(C2CC2)CC1)c1cc(Cl)ccc1-n1cnnn1 | 62.8%
31 | CC(C)N1CCC(c2ccnc3c(C(=O)N4CCOCC4)ncn23)CC1 | 12.7%
32 | CC(C)(N)C(=O)N1CCCC(C(=O)c2ccc(C(C)(C)C)cc2)C1 (centres undefined) | 36.8%
33 | Cc1nn2c(NC(=O)CSc3nccn3C)csc2nc1=O | 50.8%
34 | c1ccc(-c2nnc(CNCCn3cccn3)o2)cc1 | 32.6%
35 | Cc1nc(C)n(CC2CCCN2CCC(=O)N2CCCCC2)n1 (centres undefined) | -8.11%
36 | CCC(CN1CCCCC1)NC(=O)C1(c2ccc(F)cc2)CC1 (centres undefined) | 48.2%
37 | O=C1N(Cc2ccncc2)CCC12CCCN(c1ncc(F)cn1)C2 (centres undefined) | 39.5%
38 | c1cncc(-c2nc3c(c(NCC4(c5ccncc5)CC4)n2)CCC3)c1 | -5.38%
39 | Cn1c(CN2CCCCC2)cc(=O)c(O)c1CN1CCCCC1 | 74%
